Screening results (PubChem BioAssay)
Most compounds without a hit are left out; they make up all but 1.8% or so of the library.
ABCB6 inh 2 – inhibitors of human ABC transporter ABCB6; Q9NP58; 360,000 compounds, 0.19% hits; K562-ABCB6 porphyrin accumulation, flow cytometry, 1 h; stronger effect = lower value; fluorescence ratio to DMSO, % at 10 µM;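 active means fluorescence ratio to DMSO below 75%, the collection mean minus 3 SD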;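 further: signal is porphyrin accumulated inside mitochondria; lower ratio means ABCB6 inhibition with less porphyrin fluorescence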
NRP1-CendR mod – modulators of CendR peptide binding to human neuropilin-1 | FAM-RPARPAR peptide binding to NRP-1, fluorescence polarization | inhibition, % at 25 µM | 360,000 compounds, 0.85% hits | AID 602438;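 active means inhibition or corrected inhibition above about 18%, plus a signal ratio from 0.5 to 1.5, limit read from the data, passing the limit was not always enough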
Target sequence (O14786 whole entry, looked up): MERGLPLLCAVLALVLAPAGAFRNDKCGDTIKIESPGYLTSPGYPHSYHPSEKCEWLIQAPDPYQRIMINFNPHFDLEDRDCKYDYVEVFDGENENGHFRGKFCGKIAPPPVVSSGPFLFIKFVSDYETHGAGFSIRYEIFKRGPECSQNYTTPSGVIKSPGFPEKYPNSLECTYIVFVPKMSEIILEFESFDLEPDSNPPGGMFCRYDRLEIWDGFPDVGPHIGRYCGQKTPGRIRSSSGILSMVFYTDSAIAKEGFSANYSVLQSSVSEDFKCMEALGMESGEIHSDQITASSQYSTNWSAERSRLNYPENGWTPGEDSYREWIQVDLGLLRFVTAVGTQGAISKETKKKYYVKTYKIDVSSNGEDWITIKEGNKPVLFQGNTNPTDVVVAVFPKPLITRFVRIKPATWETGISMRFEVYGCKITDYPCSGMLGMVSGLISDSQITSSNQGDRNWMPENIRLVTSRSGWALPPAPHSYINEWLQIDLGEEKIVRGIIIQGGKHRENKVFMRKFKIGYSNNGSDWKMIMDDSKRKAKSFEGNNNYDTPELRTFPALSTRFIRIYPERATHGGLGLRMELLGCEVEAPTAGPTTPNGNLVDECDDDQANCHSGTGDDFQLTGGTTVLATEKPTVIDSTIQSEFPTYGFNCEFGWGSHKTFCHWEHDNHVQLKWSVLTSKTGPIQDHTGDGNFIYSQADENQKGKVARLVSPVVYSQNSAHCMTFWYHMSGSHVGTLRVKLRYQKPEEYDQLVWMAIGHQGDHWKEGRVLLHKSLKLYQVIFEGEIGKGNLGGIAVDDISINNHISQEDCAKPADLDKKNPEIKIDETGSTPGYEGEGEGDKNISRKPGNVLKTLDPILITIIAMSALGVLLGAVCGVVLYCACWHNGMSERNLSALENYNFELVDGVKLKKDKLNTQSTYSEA
iPSC survival up – increases survival of single human iPS cells; survival enhancement, % at 20 µM; 360,000 compounds, 0.044% hits; hiPSC single-cell survival, ATPlite luminescence; 100% = ROCK inhibitor wells, 0% = DMSO; in the data active means survival enhancement above about 18%;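 further: cells exposed to compounds for 16 hours before the ATP read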
GSIS activator – primary screen for activators of insulin secretion dependent on glucose, INS-1E cells, GLuc reporter luminescence. 370,000 compounds, 0.61% hits. activation, % at 16.6 µM. INS-1E GLuc reporter insulin secretion, 2-3 h. AID 743287;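 active means lowest replicate activation of at least 40%, so every replicate reaches that level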
ARNT-TACC3 inh – disruptors of human ARNT/TACC3 interaction; AlphaScreen His-ARNT PAS-B/GST-TACC3 binding, luminescence; TACC3 fragment carries E629A point mutation; 390,000 compounds, 0.66% hits; Q9Y6A5; inhibition, % at 9.99 µM;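 active means mean inhibition of replicates at least 50% and at least half of replicates each reaching 50%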
Each line names hits and unclear results; the compound was inactive in the other large screens.

CS(=O)(=O)Nc1ccc2c(c1)[C@@H]1C[C@@H](CC(=O)NCc3ccc(Cl)cc3)O[C@H](CO)[C@@H]1O2	none (no result: ABCB6 inh 2, NRP1-CendR mod, iPSC survival up)
COc1ccccc1CNC(=S)NC1CCCC1	ABCB6 inh 2 69.0
O=C(Nc1ccc2c(c1)[C@@H]1C[C@H](CC(=O)N3CCCCC3)O[C@H](CO)[C@@H]1O2)NC1CCCC1	none (no result: ABCB6 inh 2, NRP1-CendR mod, iPSC survival up)
COc1cccc(CN(C)C[C@H]2OCc3ccccc3-c3c(n(C)c4ccccc34)C(=O)N([C@H](C)CO)C[C@@H]2C)c1	none (no result: ABCB6 inh 2, NRP1-CendR mod, iPSC survival up, ARNT-TACC3 inh)
Cc1nc2ncnn2c(N2CCN(C(=O)c3cccc(F)c3)CC2)c1C	NRP1-CendR mod 26 (no result: GSIS activator)
Cc1ccc(C)c(S(=O)(=O)Nc2ccc(C(=O)N3CCC3)cc2)c1	GSIS activator 43
CN(C)CCNC(=O)c1cccc(-c2cnc3c(NC=O)cc(-c4cc(F)c(F)c(F)c4)cn23)c1	none (no result: ARNT-TACC3 inh)
COc1ccc(NC(=O)c2ccc(OC)c(S(=O)(=O)N3CCCCC3C)c2)cn1 (stereo not given)	NRP1-CendR mod 27
Cc1noc(C)c1NC(=O)N[C@H]1CC[C@H](CCNC(=O)C2CCOCC2)O[C@@H]1CO	none (no result: ABCB6 inh 2, NRP1-CendR mod, iPSC survival up)
COc1ccccc1CNC(=O)COC(=O)c1cc(C)nc2ccccc12	GSIS activator 48.5
CCOc1ccccc1C(=O)N[C@H](C(=O)Nc1ccc(OC)c(S(=O)(=O)N2CCOCC2)c1)C(C)C	none
COCC(=O)N1CC2(C1)[C@H](c1ccc(-c3ccccc3)cc1)[C@@H](CO)N2C(=O)COC	none (no result: ABCB6 inh 2, NRP1-CendR mod, iPSC survival up, ARNT-TACC3 inh)
Cc1cc(C(=O)OCC(=O)NCc2ccccc2)c2ccccc2n1	GSIS activator 67.0
O=C1c2ccccc2S(=O)(=O)N1CC(O)COc1ccc(Br)cc1 (stereo not given)	ABCB6 inh 2 73 (no result: GSIS activator)
O=C(c1ncn(Cc2ccccc2)c1C(=O)N1CCc2ccccc2C1)N1CCc2ccccc2C1	NRP1-CendR mod 29.5
COc1ccccc1CCN=C(N)NS(=O)(=O)c1cccs1	none
Cc1sc2nc(SCC(=O)N(CCO)CCO)nc(N)c2c1C	none (no result: GSIS activator)
Cc1nn(-c2ccccc2)c(N2CCCC2)c1/C=C1\N=C(c2ccccc2)OC1=O	NRP1-CendR mod 75.7 (no result: ARNT-TACC3 inh)
Cc1ccc(NC(=O)C(NCc2ccccn2)c2ccccc2)cc1 (stereo not given)	none
CCCCCC/C=N/Nc1nnc(Cc2ccc(OC)c(OC)c2)c(=O)[nH]1	ARNT-TACC3 inh 54 (no result: GSIS activator)
C[C@@H]1CN([C@@H](C)CO)C(=O)Cc2cc(NS(=O)(=O)c3ccccc3)ccc2O[C@H]1CN(C)S(C)(=O)=O	NRP1-CendR mod 21
O=C(O)c1cc([N+](=O)[O-])ccc1Oc1ccccc1	NRP1-CendR mod 26
Cc1ccc2cc(C#N)c(SCC(=O)N3CCCc4ccccc43)nc2c1	none
CCCNC(=O)N1C[C@H]2[C@@H](c3ccccc31)[C@H](CO)N2C(=O)NCCC	none (no result: ABCB6 inh 2, NRP1-CendR mod, iPSC survival up)
COc1ccc(-n2c3c(c(=O)[nH]c2=O)C(NC(C)=O)(C(F)(F)F)C(=O)N3)cc1 (stereo not given)	none
O=C(Nc1ccccc1-c1nnn(CC(=O)N2CCc3ccccc3C2)n1)C1CCC1	NRP1-CendR mod 28 (no result: GSIS activator)
C[C@@H]1CN(C)C(=O)c2cccc(N(C)C)c2O[C@H]1CN(C)C	none (no result: ABCB6 inh 2, NRP1-CendR mod, iPSC survival up, ARNT-TACC3 inh)
CSc1ccccc1C(=O)N1CCN(c2cccc(Cl)c2)CC1	NRP1-CendR mod 45
COc1ccc(CN2C(=O)C(C)Nc3ncnc(N4CCOCC4)c32)cc1 (stereo not given)	none
COc1ccc(S(=O)(=O)N(C)C[C@@H]2Oc3c(NS(=O)(=O)c4ccccc4)cccc3C(=O)N([C@H](C)CO)C[C@@H]2C)cc1	none (no result: ABCB6 inh 2, NRP1-CendR mod, iPSC survival up)
COc1ccc(/C=N\NC(=S)SCN2C(=O)C3CCC(C)(C2=O)C3(C)C)cc1 (stereo not given)	none (no result: GSIS activator)
O=C1CC(NS(=O)(=O)c2cccs2)CN1c1cccc(F)c1 (stereo not given)	GSIS activator 46
COC(=O)c1ccccc1NS(=O)(=O)c1ccc(NC(C)=O)cc1	NRP1-CendR mod 35
COc1ccc(C(=O)NNC(=O)c2ccccn2)cc1	none
COC(=O)c1ccn(C(=O)c2ccc(Cl)cc2)n1	NRP1-CendR mod 27.5 (no result: GSIS activator)
COCC#Cc1cnc2c(c1)C(=O)N([C@H](C)CO)C[C@H](C)[C@@H](CN(C)C(=O)NC1CCCC1)O2	none (no result: ABCB6 inh 2, NRP1-CendR mod, iPSC survival up)
C#Cc1cccc(-n2nnc(C(=O)OC)c2-c2ccccc2)c1	GSIS activator 40
CCOC(=O)Nc1nnc(-c2ccc(OC)cc2)s1	none (no result: GSIS activator)
O=S(=O)(c1ccc(Cl)cc1)N1CCN(Cc2ccc(O)c3ncccc23)CC1	none
